Bioassay records from PubChem.
NOD2-RIPK2 inh: NOD2-RIPK2 protein interaction inhibition | actives 0.38% (n = 360,000) | AID 624267 | CHO BLA complementation NOD2-RIPK2, CCF4 ratio | O43353 | inhibition, % at 4.98 µM; in the data active means inhibition above about 21%;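 further: 0% = vehicle only and 100% = reference blocker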
TLR4 MyD88 comp: blocks binding of human TLR4 to MyD88 | inhibition, % at 8.4 µM | actives 0.18% (n = 200,000) | HeLa CL3-4 TLR4/MyD88 BLA complementation, FRET ratio | O00206+Q99836; in the data active means inhibition above about 25%;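 further: 0% = vehicle and 100% = reference inhibitor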
ABHD5 PLIN5 PPI: ABHD5-PLIN5 protein interaction inhibition | Q00G26+Q8WTS1 | Split G. princeps luciferase complementation, luminescence, 4 h | inhibition, % at 4 µM | actives 0.78% (n = 360,000);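 active means inhibition above the mean inhibition across every tested compound plus 3 SD, cut at about 22% in these data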;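 further: 0% = DMSO only wells and the 100% control is not disclosed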
TLR9-MyD88 inh: TLR9-MyD88 interaction inhibition. Q9NR96+Q99836. CHO BLA complementation TLR9-MyD88, CCF4 FRET ratio. inhibition, % at 4.98 µM. actives 0.21% (n = 340,000). AID 504734;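 active means inhibition above the mean over all tested compounds plus 3 SD, cut at about 21% in these data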;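 further: 0% = DMSO only wells and 100% = clavulanate BLA inhibitor control wells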
Exocytosis inh: blocks lytic granule exocytosis; actives 0.66% (n = 360,000); TALL-104 LAMP-1 surface exposure, flow cytometry; cells stimulated with thapsigargin and PMA; inhibition, % at 10 µM; AID 651702;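 active means inhibition above about 55%, limit read from the data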
PRMT1 inh: inhibitors of human PRMT1. Q99873. recombinant PRMT1, activity-based probe fluorescence polarization. inhibition, % at 2.79 µM. actives 1.3% (n = 370,000). AID 652257;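 active means inhibition above about 21% made by adding two undisclosed values, limit read from the data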
ABHD5-PLIN5 conf: confirmation of human ABHD5-PLIN5 interaction inhibitors; shares compounds with ABHD5 PLIN5 PPI; biochemical ABHD5-PLIN5 interaction, luminescence; inhibition, % at 4 µM; actives 67% (n = 2,200); AID 651612; in the data active means inhibition above about 23%;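 further: 0% = DMSO vehicle wells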
HNF4 split-luc: counter-screen for ABHD5-PLIN5 inhibitors: HNF4 split-luciferase. shares compounds with ABHD5 PLIN5 PPI. HNF4 dimerization, luminescence, biochemical. inhibition, % at 4 µM. actives 77% (n = 2,200). AID 651674;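 active means mean inhibition across replicate wells exceeding the computed hit threshold, cut at about 13% in these data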;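 further: light from luciferase halves that rejoin when HNF4 fusion proteins dimerize; 0% = DMSO only wells and the 100% control is not given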
Target sequence (P41235 whole entry, looked up, the tested form may be a part): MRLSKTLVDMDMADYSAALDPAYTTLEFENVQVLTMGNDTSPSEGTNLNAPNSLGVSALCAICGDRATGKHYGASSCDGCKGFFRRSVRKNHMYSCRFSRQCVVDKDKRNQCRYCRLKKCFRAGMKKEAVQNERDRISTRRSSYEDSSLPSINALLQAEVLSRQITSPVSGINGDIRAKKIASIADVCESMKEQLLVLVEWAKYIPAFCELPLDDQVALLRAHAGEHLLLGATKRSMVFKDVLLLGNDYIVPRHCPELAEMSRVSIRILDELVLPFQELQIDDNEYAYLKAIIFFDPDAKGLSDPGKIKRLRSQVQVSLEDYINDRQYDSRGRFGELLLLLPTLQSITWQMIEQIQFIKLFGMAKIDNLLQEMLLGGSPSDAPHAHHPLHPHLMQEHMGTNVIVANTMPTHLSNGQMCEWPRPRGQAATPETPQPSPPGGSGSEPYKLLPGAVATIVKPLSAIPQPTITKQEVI
NOD2-RIPK2 conf: confirmation of human NOD2-RIPK2 interaction inhibitors; shares compounds with NOD2-RIPK2 inh; actives 70% (n = 1,200); inhibition, % at 4.98 µM; CHO cells, NOD2-RIPK2 BLA complementation, CCF4 FRET; AID 624370;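 active means mean inhibition across replicates above a set limit taken from the earlier primary screen, cut at about 21% in these data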;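 further: 0% = DMSO-only wells and the high end = clavulanate BLA-blocked wells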
BLA counter: counter-screen for NOD2-RIPK2 interaction inhibitors: BLA reporter; inhibition, % at 4.98 µM; shares compounds with NOD2-RIPK2 inh; actives 57% (n = 1,200); CHO BLA reporter, CCF4 FRET ratio, counterscreen; AID 624371;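 active means mean inhibition above the low-control mean inhibition plus three low-control SD, cut at about 11% in these data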;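 further: 0% = DMSO only wells and 100% = clavulanate high control wells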
Starred values were filed as active, the others as inactive; . = no result given. The list is not random: actives were taken first. Their share in the collection is about 2.6%.

SMILES | NOD2-RIPK2 inh | TLR4 MyD88 comp | ABHD5 PLIN5 PPI | TLR9-MyD88 inh | Exocytosis inh | PRMT1 inh | ABHD5-PLIN5 conf | HNF4 split-luc | NOD2-RIPK2 conf | BLA counter
N#CC(C#N)=C1C=CC=CN1/C(=C\c1ccco1)C(=O)c1ccc(-c2ccccc2)cc1 | 22* | 9 | 66* | 15 | 28 | 3 | 104* | 111* | 78* | 16*
Cc1cccc(C)c1OCc1nnc(SCC(=O)O)n1-c1c(C)cccc1C | . | . | . | . | . | 1 | . | . | . | .
CCN1C(=O)c2cccc3c(S(=O)(=O)N4CCC(C)CC4)ccc1c23 | 23* | . | 6 | 18 | -2 | 6 | . | . | 22* | 25*
COc1ccc([N+](=O)[O-])c(S(=O)(=O)c2ccc(Cl)cc2)n1 | 21* | . | 39* | -3 | 10 | 21 | . | . | 48* | -11
O=C(Nc1ccc(OCc2ccccc2)cc1)Nc1cccnc1 | 1 | . | 5 | -10 | 3 | -1 | . | . | . | .
C[C@@H]1NS(=O)(=O)c2c(F)cccc2O[C@@H]1c1ccccc1 | . | . | . | . | . | 2 | . | . | . | .
C[C@H](O)[C@@H]1CN2CCc3c([nH]c4cccc(-c5ccc6c(c5)OCO6)c34)[C@@H]2C[C@@H]1N(C)C(=O)c1ccco1 | . | . | . | . | . | 3 | . | . | . | .
Cc1ccc(-c2noc(CCC(=O)NCCCN3CCN(c4cccc(Cl)c4)CC3)n2)cc1 | 29* | -4 | 11 | -5 | 23 | 0 | . | . | 15 | -1
CCS(=O)(=O)N(C)C[C@@H]1OCc2ccccc2-c2c(n(C)c3ccccc23)C(=O)N([C@H](C)CO)C[C@@H]1C | . | . | . | . | . | 3 | . | . | . | .
Cc1onc(-c2ccccc2)c1C(=O)Nc1nnc(COc2ccc(Cl)cc2)s1 | 36* | -6 | 4 | -1 | -1 | . | . | . | 3 | 2
O=C(Nc1ccccc1F)c1cc(-c2ccco2)nc2ccccc12 | -4 | . | 5 | -1 | 2 | 13 | . | . | . | .
CC1=C(C)/C(=N\OS(=O)(=O)c2ccc(C)cc2)C=CC1=O | 58* | -4 | 61* | 3 | 46 | 24* | 67* | 96* | 54* | 4
CS(=O)(=O)c1cccc(OCCCN2CCC(C(O)(c3ccccc3)c3ccccc3)CC2)c1 | . | . | . | . | . | 0 | . | . | . | .
CC(=O)CCc1ccc(Oc2nc(-c3cccnc3)nc3ccccc23)cc1 | 1 | -6 | 9 | -2 | -5 | 4 | . | . | . | .
CC(C)N1CCC2(CC1)N=C(c1ccc3c(c1)OCO3)CC(c1cc(Cl)ccc1O)N2 (configuration not stated) | 21* | 10 | 75* | 15 | 9 | 1 | 31* | 62* | 10 | 2
Cc1ccnc(-n2c(C)cc(/C=N/NC(=O)COc3cccc4cccnc34)c2C)c1 | 5 | . | 2 | -6 | -2 | 0 | . | . | . | .
COC(=O)C1=C(C)N(Cc2ccccc2C(F)(F)F)C(=NCc2cccc(C(F)(F)F)c2)NC1c1cccc(Cl)c1 (configuration not stated) | . | . | . | . | . | -4 | . | . | . | .
C=CCN1C(=O)c2n[nH]c(COC)c2C1c1ccc(C)cc1 (configuration not stated) | . | . | . | . | . | 1 | . | . | . | .
CCN(CC)c1ccc(/C=C2\SC(=O)N(C(C)C)C2=O)o1 | 56* | . | 86* | . | 52 | . | . | . | 12 | 10*
CCOC(=O)CSc1nnc(C)c(=O)[nH]1 | -9 | 12 | -2 | 0 | -4 | -3 | . | . | . | .
COc1ccc(/C=C/C(=O)c2cc(F)ccc2OC(=O)c2ccccc2)cc1OC | 26* | 7 | 14 | 1 | 9 | -3 | . | . | 18 | -2
CCn1cc(C(=O)N2CCN(c3ccc(F)cc3)CC2)c(=O)c2ccc(C)nc21 | . | . | . | . | . | -1 | . | . | . | .
Cc1cccc2cc3c(N)c(C(=O)Nc4ccc(N5CCOCC5)cc4)sc3nc12 | 3 | 15 | 0 | 3 | 10 | 0 | . | . | . | .
COc1ccc(/C=C/C(=O)c2cc(F)ccc2OC(=O)c2ccccc2OC)cc1OC | 22* | 13 | 63* | 4 | 9 | -1 | 78* | 60* | 22* | 1
COc1ccc(C(=O)/C=C2/C(=O)Nc3ccccc32)c(OC)c1 | 31* | . | 69* | 5 | 8 | 11 | 95* | 98* | 30* | -1
SMILES | NOD2-RIPK2 inh | TLR4 MyD88 comp | ABHD5 PLIN5 PPI | TLR9-MyD88 inh | Exocytosis inh | PRMT1 inh | ABHD5-PLIN5 conf | HNF4 split-luc | NOD2-RIPK2 conf | BLA counter
CC12CCC3c4ccc(OCCCO)c([N+](=O)[O-])c4CCC3C1CCC2=O (configuration not stated) | . | . | . | . | . | 3 | . | . | . | .
CC(C)C(c1nnnn1Cc1ccccc1)N(Cc1ccco1)Cc1cccs1 (configuration not stated) | -4 | 7 | -1 | 2 | 11 | -4 | . | . | . | .
COc1ccccc1Cc1c(C(C)(C)C)nc2c(C)cc(Br)cn12 | . | . | . | . | . | 13 | . | . | . | .
C=C(CN(C)C)C(=O)c1ccc(C)cc1C | 33* | . | 60* | 11 | 9 | 23* | . | . | 94* | 30*
CC(=O)Nc1ccc(S(=O)(=O)Nc2nc3ccccc3nc2Nc2ccc3ccccc3c2)cc1 | 22* | -10 | 2 | 4 | 10 | 0 | . | . | -5 | -2
C[C@H](CO)N1C[C@H](C)[C@H](CN(C)C(=O)Nc2cccc(F)c2)Oc2cc(Br)ccc2S1(=O)=O | . | . | . | . | . | 1 | . | . | . | .
CC(=O)Nc1cccc(S(C)(=O)=O)c1 | 21* | 11 | -5 | -10 | 2 | 4 | . | . | -2 | -4
Cc1nn(-c2ccc(Cl)cc2)c(Cl)c1/C=C(\C#N)C(N)=O | 1 | -8 | 5 | 2 | -3 | 0 | . | . | . | .
CCC(=O)OCOc1ccc(/C=C2/CCC(CN(C)C)C2=O)cc1 (configuration not stated) | 33* | . | 51* | 10 | -2 | 37* | 95* | 109* | 35* | 6
CC(C)c1nnc(NC(=O)c2nc(S(=O)(=O)Cc3ccc(F)cc3)ncc2Cl)s1 | 25* | . | 44* | 2 | 9 | 6 | 92* | 57* | 25* | 18*
NC1=NC[C@H](Cc2ccccc2)N1CC1CCCCC1 | -6 | . | 4 | -1 | 6 | -2 | . | . | . | .
CNCc1ccccc1Sc1cccc(O)c1 | -8 | -6 | 9 | -4 | 1 | 5 | . | . | . | .
O=C1C(Cl)=C(NC(=O)c2ccccc2)C(=O)C(Cl)=C1NC(=O)c1ccccc1 | 54* | . | 71* | 7 | 42 | 96* | 103* | 110* | 68* | 37*
